In PubChem BioAssay:
Active and inactive are the calls of the source.

Assays:
[1] = binders of probe aFSTL3 on microarray, primary screen, stem cell growth factor project, biochemical, small-molecule microarray, fluorescence 635/667 (AID 1064); conditions: higher = more signal;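 further: measures binding of the biotinylated anti-FSTL3 antibody to printed compounds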
[2] = binders from COS7 lysate, DM2A8 probe, primary screen, torsin A project, cell lysate, small-molecule microarray, fluorescence 635/667 (AID 1065); conditions: higher = more signal, COS7 lysate expressing mutant human TOR1A
[3] = binders of probe aFGF2 on microarray, primary screen, stem cell growth factor project, biochemical, small-molecule microarray, fluorescence 635/667 (AID 1067); conditions: higher = more signal;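 further: measures binding of biotinylated aFGF2 protein to printed compounds on slides; z-score merges feature fluorescence and signal-to-noise across triplicate slides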
[4] = binders of probe aFGF10 on microarray, primary screen, stem cell growth factor project, biochemical, small-molecule microarray, fluorescence 635/667 (AID 1071); conditions: higher = more signal;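 further: score merges 667 nm spot intensity and signal to noise from triplicate slides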
[5] = target: Neurogenic locus notch homolog protein 2 (Homo sapiens) (UniProt Q04721); assay: Notch2 binders on small-molecule microarrays, primary screen, biochemical, small-molecule microarray, 635 nm fluorescence, stem cell growth factors (AID 1073); conditions: Notch2 binding, higher = more signal
[6] = target: Pro-neuregulin-1, membrane-bound isoform (Homo sapiens) (UniProt Q02297); assay: NRG1 binders on small-molecule microarrays, primary screen, psychiatric disease protein project, biochemical, small-molecule microarray, fluorescence 635/667 (AID 1075); conditions: NRG1 binding, 635 nm fluorescence, higher = more signal;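 further: score combines 667 nm spot fluorescence with signal to noise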
[7] = test system: Neuregulin-1 EGF-like domain; assay: binders of neuregulin-1 EGF-like domain, primary screen, biochemical, small-molecule microarray, 635 nm fluorescence (AID 1081); conditions: small-molecule microarray binding, higher = more signal;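 further: binding of the protein to compounds printed on small-molecule microarray slides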
[8] = FRG1 promoter luciferase signal modulators, primary screen, FRG1 inhibition for FSHD, cell-based, C2C12 myotubes, firefly/Renilla luciferase, luminescence (AID 1084); conditions: higher = more signal, called active from +8 up or from −8 down
[9] = binders of probe aFST on microarray, primary screen, stem cell growth factor project, biochemical, small-molecule microarray, fluorescence 635/667 (AID 1086); conditions: higher = more signal;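 further: score merges 667 nm fluorescence with signal-to-noise of each printed compound spot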
[10] = binders of probe aHhip on microarray, primary screen, stem cell growth factor project, biochemical, small-molecule microarray, fluorescence 635/667 (AID 1087); conditions: higher = more signal;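 further: score merges spot fluorescence at 667nm with spot signal to noise ratio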

Neurogenic locus notch homolog protein 2 (Homo sapiens), sequence (Q04721 whole entry, looked up, canonical isoform): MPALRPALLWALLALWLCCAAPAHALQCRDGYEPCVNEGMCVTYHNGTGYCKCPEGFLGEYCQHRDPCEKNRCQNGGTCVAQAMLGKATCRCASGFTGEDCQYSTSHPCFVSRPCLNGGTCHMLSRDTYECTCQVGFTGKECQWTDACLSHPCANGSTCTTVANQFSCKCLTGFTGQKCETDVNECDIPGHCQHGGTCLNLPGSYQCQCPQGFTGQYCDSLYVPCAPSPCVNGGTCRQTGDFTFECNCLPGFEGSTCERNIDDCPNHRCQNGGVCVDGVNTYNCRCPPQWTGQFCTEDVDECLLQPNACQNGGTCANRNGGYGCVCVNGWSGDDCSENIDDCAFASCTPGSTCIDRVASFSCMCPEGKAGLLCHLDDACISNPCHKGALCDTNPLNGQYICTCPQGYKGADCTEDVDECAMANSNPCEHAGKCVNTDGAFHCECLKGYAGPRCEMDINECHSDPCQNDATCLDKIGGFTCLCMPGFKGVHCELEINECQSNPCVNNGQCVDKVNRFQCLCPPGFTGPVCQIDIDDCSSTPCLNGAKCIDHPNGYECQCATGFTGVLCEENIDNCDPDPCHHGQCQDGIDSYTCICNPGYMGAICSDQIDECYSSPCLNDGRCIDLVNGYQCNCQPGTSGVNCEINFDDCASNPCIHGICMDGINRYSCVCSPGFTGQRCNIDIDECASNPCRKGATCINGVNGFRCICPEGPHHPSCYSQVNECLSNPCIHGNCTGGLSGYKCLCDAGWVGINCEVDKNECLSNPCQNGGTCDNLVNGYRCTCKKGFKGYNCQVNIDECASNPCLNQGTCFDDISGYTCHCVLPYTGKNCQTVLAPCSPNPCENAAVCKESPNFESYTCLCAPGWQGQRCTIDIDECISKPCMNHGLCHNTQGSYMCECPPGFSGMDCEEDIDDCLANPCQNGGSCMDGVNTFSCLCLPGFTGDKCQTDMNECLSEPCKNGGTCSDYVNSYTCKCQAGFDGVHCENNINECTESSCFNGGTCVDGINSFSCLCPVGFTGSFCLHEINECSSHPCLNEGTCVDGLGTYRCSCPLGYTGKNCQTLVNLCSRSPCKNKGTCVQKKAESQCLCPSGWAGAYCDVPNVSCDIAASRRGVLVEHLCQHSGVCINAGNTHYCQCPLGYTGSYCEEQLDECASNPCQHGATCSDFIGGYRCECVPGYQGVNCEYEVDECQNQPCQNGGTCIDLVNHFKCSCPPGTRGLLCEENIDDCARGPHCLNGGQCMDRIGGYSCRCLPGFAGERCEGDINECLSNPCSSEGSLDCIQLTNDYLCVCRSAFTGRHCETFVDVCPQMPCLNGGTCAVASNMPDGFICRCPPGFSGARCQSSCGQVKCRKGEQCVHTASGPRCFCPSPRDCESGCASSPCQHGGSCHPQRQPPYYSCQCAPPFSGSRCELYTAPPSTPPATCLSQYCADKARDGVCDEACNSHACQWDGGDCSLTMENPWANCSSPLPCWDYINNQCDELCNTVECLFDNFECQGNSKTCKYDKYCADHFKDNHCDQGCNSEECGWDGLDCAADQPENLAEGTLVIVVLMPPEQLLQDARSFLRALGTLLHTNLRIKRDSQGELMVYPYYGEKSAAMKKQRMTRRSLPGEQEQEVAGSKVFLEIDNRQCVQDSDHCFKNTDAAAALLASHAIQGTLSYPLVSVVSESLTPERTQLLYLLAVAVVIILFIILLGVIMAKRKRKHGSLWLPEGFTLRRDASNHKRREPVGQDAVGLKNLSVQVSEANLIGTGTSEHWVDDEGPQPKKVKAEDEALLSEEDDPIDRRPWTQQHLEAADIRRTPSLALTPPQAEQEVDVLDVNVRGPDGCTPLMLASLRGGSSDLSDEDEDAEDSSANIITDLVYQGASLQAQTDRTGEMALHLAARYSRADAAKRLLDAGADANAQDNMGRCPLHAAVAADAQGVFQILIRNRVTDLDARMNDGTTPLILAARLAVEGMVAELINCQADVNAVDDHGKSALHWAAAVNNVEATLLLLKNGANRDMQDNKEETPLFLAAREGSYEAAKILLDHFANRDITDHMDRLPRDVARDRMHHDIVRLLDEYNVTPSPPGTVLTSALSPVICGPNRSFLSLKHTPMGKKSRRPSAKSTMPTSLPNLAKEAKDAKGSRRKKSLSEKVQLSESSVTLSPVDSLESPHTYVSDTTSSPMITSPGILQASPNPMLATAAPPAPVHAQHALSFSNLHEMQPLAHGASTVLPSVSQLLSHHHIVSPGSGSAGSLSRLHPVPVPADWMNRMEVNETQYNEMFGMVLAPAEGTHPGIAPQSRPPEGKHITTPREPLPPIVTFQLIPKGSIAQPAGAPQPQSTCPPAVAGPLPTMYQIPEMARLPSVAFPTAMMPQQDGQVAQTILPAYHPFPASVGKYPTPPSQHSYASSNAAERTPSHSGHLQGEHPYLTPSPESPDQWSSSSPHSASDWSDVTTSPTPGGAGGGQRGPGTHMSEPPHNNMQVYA
Pro-neuregulin-1, membrane-bound isoform (Homo sapiens), sequence (Q02297 whole entry, looked up, the tested form may be a part, canonical isoform): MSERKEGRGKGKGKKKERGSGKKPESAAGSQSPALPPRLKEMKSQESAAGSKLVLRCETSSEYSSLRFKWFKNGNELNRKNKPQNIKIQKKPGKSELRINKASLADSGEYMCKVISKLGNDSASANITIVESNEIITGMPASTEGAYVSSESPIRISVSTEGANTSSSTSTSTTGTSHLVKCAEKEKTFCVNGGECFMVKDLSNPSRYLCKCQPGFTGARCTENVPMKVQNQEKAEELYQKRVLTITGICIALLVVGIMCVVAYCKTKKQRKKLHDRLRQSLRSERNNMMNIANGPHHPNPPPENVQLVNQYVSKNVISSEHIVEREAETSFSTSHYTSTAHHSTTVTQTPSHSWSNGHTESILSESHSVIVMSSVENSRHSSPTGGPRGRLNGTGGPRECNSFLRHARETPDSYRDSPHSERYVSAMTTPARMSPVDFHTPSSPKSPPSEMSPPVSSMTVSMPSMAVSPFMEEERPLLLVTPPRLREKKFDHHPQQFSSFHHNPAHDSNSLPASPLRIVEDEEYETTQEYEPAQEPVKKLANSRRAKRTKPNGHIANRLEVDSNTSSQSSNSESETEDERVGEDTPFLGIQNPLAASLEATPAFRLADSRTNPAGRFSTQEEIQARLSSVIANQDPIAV

| SMILES | composite z-score [1] | composite z-score [2] | composite z-score [3] | composite z-score [4] | composite z-score [5] | composite z-score [6] | composite z-score [7] | z-score [8] | composite z-score [9] | composite z-score [10] |
| --- | --- | --- | --- | --- | --- | --- | --- | --- | --- | --- |
| CC(C)C[C@@H]1NC(=O)[C@@H]2C[C@H](C(=O)NCCCC[N+](C)(C)C)[C@H](c3cccc(OCCO)c3)N2C1=O | 0.157 | 1.09 | -0.0784 | -0.0155 | -0.884 | 1.05 | 1.12 | 0.14 (inactive) | 0.496 | 0.595 |
| CN(C)CCCCCCNC(=O)[C@@H]1C[C@@H]2C(=O)NCC(=O)N2[C@@H]1c1ccc(O)cc1 | -0.316 | 1.51 | 0.0231 | 1.26 | 0.194 | 0.504 | 1.34 | 2.08 (inactive) | 0.92 | 0.107 |
| COC(=O)[C@@]1(Cc2ccccc2)[C@H]2c3cc(C(=O)N4CCCC4)n(Cc4ccc(OC(F)(F)F)cc4)c3C[C@H]2CN1C(=O)c1ccccc1 | 1.38 | -0.277 | 0.337 | 0.42 | 1.72 | 1.62 | 1.18 | 0.705 (inactive) | 1.73 | 0.405 |
| CC(C)CN1C(=O)[C@@]2(Cc3ccccc31)c1ccccc1C(=O)N(Cc1ccccc1)[C@H]2c1ccc(CO)cc1 | 0.849 | -0.675 | -0.148 | -0.0466 | -0.713 | -0.544 | -0.152 | -0.314 (inactive) | -0.759 | -0.261 |
| COC(=O)C(CC#Cc1ccc2c(c1)[C@]1(C(=O)N2)[C@H](c2ccc(O)cc2)N2[C@H](c3ccccc3)[C@H](c3ccccc3)OC(=O)[C@H]2[C@@H]1C(=O)O)C(=O)OC | -0.331 | -0.11 | -0.132 | 0.206 | 0.63 | 0.82 | 0.798 | 0.831 (inactive) | 1.25 | 0.0505 |
| [N-]=[N+]=Nc1ccccc1C[C@]1(C(=O)NCCN2CCOCC2)N=C(c2ccc(OCCCO)cc2)O[C@H]1c1ccccc1N=[N+]=[N-] | -0.195 | -0.354 | 0.125 | 0.763 | 1.64 | 1.59 | 1.33 | -0.344 (inactive) | 0.839 | 0.113 |
| CN(C)CCCN1C(=O)[C@@]2(Cc3ccccc31)c1ccccc1C(=O)N(Cc1ccccc1)[C@H]2c1ccc(CO)cc1 | -0.0277 | 0.115 | -0.0861 | -0.492 | -0.639 | 0.466 | -0.226 | 0.878 (inactive) | 1.02 | -0.0994 |
| O=C1NC(=O)C2C1C=CC(C(O)c1ccc3c(c1)OCO3)N2Nc1ccc(Cl)cc1Cl (stereo not given) | 0.358 | -0.173 | -0.0274 | 0.218 | 1.22 | 1.73 | 0.543 | 1.28 (inactive) | 0.176 | -0.291 |
| OCc1ccc(-c2cc[n+](Cc3cccc(OC(F)(F)F)c3)cc2)cc1 | 0.253 | 0.502 | -0.0887 | -0.0076 | 1.4 | 1.48 | 0.946 | 1.41 (inactive) | 0.597 | -0.0994 |
| CCOC(=O)C1=CC[C@@H](c2ccc(N(CC)CC)cc2)N(S(=O)(=O)c2ccc(C)cc2)[C@H]1c1ccc([N+](=O)[O-])cc1 | 0.709 | -0.346 | -0.0336 | -0.865 | -0.398 | 0.722 | 0.722 | -0.162 (inactive) | 0.0676 | -0.0237 |
| COCCCNC(=O)[C@@]1(Cc2ccccc2)COC(c2ccc(OCCCO)cc2)=N1 | 0.0674 | -0.321 | -0.0745 | 0.821 | 0.694 | 1.77 | 0.99 | -1.02 (inactive) | 0.696 | -0.135 |
| CN(C)C(=O)[C@]1(Cc2ccccc2N=[N+]=[N-])N=C(c2ccc(OCCCO)cc2)O[C@@H]1c1ccccc1CN=[N+]=[N-] | -0.144 | 0.937 | 0.122 | 0.794 | 1.51 | 1.8 | 1.19 | 0.643 (inactive) | 0.745 | -0.0994 |
| NCCCCCCNC(=O)[C@H]1C[C@H]2C(=O)N3CCC[C@H]3C(=O)N2[C@H]1c1ccc(O)cc1 | 0.185 | 0.533 | -0.029 | 0.176 | -0.45 | 1.23 | 1.22 | -0.415 (inactive) | 0.0744 | -0.184 |
| COc1cc2c(cc1OC)CN(C(=O)[C@@H]1[C@H]3C(=O)O[C@H](c4ccccc4)[C@H](c4ccccc4)N3[C@H](c3ccc(O)cc3)[C@@]13C(=O)Nc1ccc(C#CCNC(N)=O)cc13)CC2 | -0.133 | -0.121 | -0.0616 | 0.411 | 0.578 | 0.559 | 0.544 | 0.238 (inactive) | 0.75 | -0.0994 |
| O=C1C[C@@](C(=O)NCc2ccccc2)(c2ccc([N+](=O)[O-])cc2)[C@@H](c2ccc(CO)cc2I)N1C1CCCCC1 | 1.95 | 0.379 | 0.347 | 0.352 | 1.08 | 0.819 | 1.29 | -0.524 (inactive) | 1.3 | 0.368 |
| C=CCOC(=O)[C@@H]1[C@H]2C(=O)O[C@H](c3ccccc3)[C@H](c3ccccc3)N2[C@H](c2ccc(OCCOC(=O)[C@@H]3C[C@@H]4C(=O)N[C@@H](CCCCNC(C)=O)C(=O)N4[C@@H]3c3ccc(O)cc3)cc2)[C@@]12C(=O)Nc1ccc(I)cc12 | -0.101 | 0.0133 | -0.0502 | 0.722 | 0.971 | 0.767 | 1.16 | 0.0976 (inactive) | 0.4 | -0.0346 |
| [N-]=[N+]=NCc1ccccc1[C@H]1OC(c2ccc(OCCCO)cc2)=N[C@@]1(Cc1ccccc1N=[N+]=[N-])C(=O)N1CCCCC1 | 0.398 | 0.221 | 0.141 | 0.263 | 1.32 | 1.32 | 1.04 | -1.6 (inactive) | 1.41 | -0.199 |

| SMILES | composite z-score [1] | composite z-score [2] | composite z-score [3] | composite z-score [4] | composite z-score [5] | composite z-score [6] | composite z-score [7] | z-score [8] | composite z-score [9] | composite z-score [10] |
| --- | --- | --- | --- | --- | --- | --- | --- | --- | --- | --- |
| O=[N+]([O-])c1ccc(C[n+]2ccc(-c3ccc(CO)cc3)cc2)o1 | -0.217 | 0.239 | -0.0266 | 0.165 | 1.29 | 1.52 | 0.373 | -0.721 (inactive) | 0.273 | 0.0373 |
| O=C1NC(=O)C2C1C=CC(C(O)CCc1ccccc1)N2Nc1ccccn1 (stereo not given) | 0.313 | 0.478 | -0.0881 | 0.0386 | 1.07 | 1.19 | 0.83 | -0.338 (inactive) | 0.172 | -0.407 |
| COC(=O)[C@@]1(Cc2ccccc2)[C@H]2c3cc(C(=O)N(C)C)n(Cc4ccc(O)c(OC)c4)c3C[C@H]2CN1C(=O)c1ccccc1 | 0.709 | 1.36 | 0.0487 | 0.523 | 1.56 | 0.934 | 1.24 | 3.26 (inactive) | 1.91 | 2.58 |
| C=CC[C@]1(C(=O)NCC(O)CO)N=C(c2ccc(OCCCO)cc2)O[C@H]1c1ccccc1N=[N+]=[N-] (stereo not given in full) | 0.227 | -0.444 | 0.0649 | 0.154 | 0.323 | 1.8 | 1.11 | 1.25 (inactive) | 0.375 | 0.23 |
| O=C1C2C=CC(C(O)c3cccc4ccccc34)N(Nc3ccccc3)C2C(=O)N1c1ccccc1 (stereo not given) | -0.0673 | 0.113 | 0.127 | 0.822 | 1.61 | 1.89 | 1.19 | -1.41 (inactive) | 1.55 | -0.261 |
| NC(=O)[C@@H]1[C@H]2C(=O)O[C@H](c3ccccc3)[C@H](c3ccccc3)N2[C@H](c2ccccc2OCCO)[C@@]12C(=O)Nc1ccc(C#CCCO)cc12 | -0.159 | 0.45 | -0.0502 | -0.0477 | 0.0307 | 0.352 | 0.0434 | 0.7 (inactive) | -0.0579 | -0.236 |
| COC(=O)[C@@]1(Cc2ccc(F)cc2)[C@H]2c3cc(C(=O)N4CCCC4)n(Cc4ccccc4)c3C[C@H]2CN1C(=O)c1ccccc1 | 0.106 | -0.663 | 0.0451 | 0.19 | 1.56 | 1.83 | 1.12 | 1.2 (inactive) | 1.23 | 0.0578 |
| CCN(CC)c1ccc(N2CC=CC34O[C@@H]5/C=C\CCCOC(=O)C5[C@H]3C(=O)N(CCCCCCO)[C@@H]4C2=O)cc1 (stereo not given in full) | 0.272 | -0.305 | -0.119 | -0.964 | -0.946 | 1.63 | 0.709 | -0.489 (inactive) | -0.958 | -0.271 |
| O=C1c2ccccc2C(=O)C2CC([C@H]3Oc4ccccc4S(=O)(=O)N4CCC[C@@H]34)=CCC12 (stereo not given in full) | -0.253 | -0.0672 | -0.176 | -0.159 | 0.193 | 0.583 | 0.449 | -1.71 (inactive) | -0.0883 | 0.21 |
| CC[C@@H]1[C@@H]2C3C(=O)N(CC)C(=O)C3CC(=O)[C@@H]2[C@H](c2ccc(C)cc2)N1S(=O)(=O)c1ccc(C)cc1 (stereo not given in full) | -0.38 | 0.0428 | 0.161 | 0.383 | 1.56 | 1.37 | 1.1 | -1.04 (inactive) | 0.635 | -0.19 |
| C=CC[C@@]1(C(=O)NCC(O)CO)N=C(c2ccc(OCCCO)cc2)O[C@@H]1c1ccccc1 (stereo not given in full) | 1.49 | 2.09 | 0.255 | 0.44 | -0.565 | 1.64 | 0.845 | -1.09 (inactive) | 0.872 | 0.108 |
| CCCN1C(=O)[C@@H]2Cc3c([nH]c4ccccc34)[C@@H](c3cccc(O)c3)N2C1=O | -0.588 | 0.247 | -0.113 | 0.428 | 0.59 | 0.263 | 0.12 | 0.85 (inactive) | -0.0001 | -0.0994 |
| CCCC[C@@H](O)C1=C(COc2ccccc2)Cn2c(=O)n(-c3ccccc3)c(=O)n2[C@H]1CO | -0.353 | -0.0302 | -0.118 | 0.0467 | -0.239 | -0.21 | -0.851 | -1.83 (inactive) | -0.512 | 0.0274 |
| COC(=O)c1ccc(OC)c(/C=C\CC(CCc2ccccc2)OC(C)=O)c1 (stereo not given) | -0.28 | -0.115 | -0.118 | -0.672 | -0.394 | -0.289 | -0.288 | -2.76 (inactive) | -0.458 | 0.101 |
| C=CCC(OC(C)=O)[C@@H]1[C@@H](N(Cc2ccc(-c3ccccc3)cc2)C(=O)c2cccc3ccccc23)c2cc(OCCCO)ccc2N1C(=O)c1ccc2ccccc2n1 (stereo not given in full) | -0.0204 | 0.113 | -0.102 | -0.0251 | 0.127 | 0.152 | -0.669 | -1.45 (inactive) | 0.294 | 0.0373 |
| C=C(/C(=C/C[C@@H](OC(=O)c1ccncc1)c1cccc(OCCO)c1)c1cc(C(=O)OC)ccc1OC)C(C)C | -0.295 | 0.679 | -0.0549 | 0.579 | 0.868 | 0.826 | 0.981 | -1.61 (inactive) | 0.351 | -0.0994 |
